Where “and” joins values, the source holds several entries; their conditions need not be identical. Equal values may be shown once. Records with an inconclusive call do not appear. Where a call stands in place of a potency, no number is given. Values without a mark were called inactive. Calls of active or inactive are those of the source. Calls follow the shape of the dose curve; as a rule, active = well fitted curve in the direction sought with a large enough effect; inconclusive = small, poorly fitted or top-dose-only effect, or another doubt; inactive = no such curve, though single readings can be large; an effect the other way counts as inactive or inconclusive.
Key:
[1] = target: Cytochrome P450 3A7 (Homo sapiens) (UniProt P24462); assay: Cytochrome P450 family 3 subfamily A member 7 (CYP3A7) small molecule antagonists: luciferase biochemical qHTS assay (AID 1963596); also: nearly all actives have a fitted effect of over 40% in size
Cytochrome P450 3A7 (Homo sapiens), sequence (P24462 whole entry, looked up): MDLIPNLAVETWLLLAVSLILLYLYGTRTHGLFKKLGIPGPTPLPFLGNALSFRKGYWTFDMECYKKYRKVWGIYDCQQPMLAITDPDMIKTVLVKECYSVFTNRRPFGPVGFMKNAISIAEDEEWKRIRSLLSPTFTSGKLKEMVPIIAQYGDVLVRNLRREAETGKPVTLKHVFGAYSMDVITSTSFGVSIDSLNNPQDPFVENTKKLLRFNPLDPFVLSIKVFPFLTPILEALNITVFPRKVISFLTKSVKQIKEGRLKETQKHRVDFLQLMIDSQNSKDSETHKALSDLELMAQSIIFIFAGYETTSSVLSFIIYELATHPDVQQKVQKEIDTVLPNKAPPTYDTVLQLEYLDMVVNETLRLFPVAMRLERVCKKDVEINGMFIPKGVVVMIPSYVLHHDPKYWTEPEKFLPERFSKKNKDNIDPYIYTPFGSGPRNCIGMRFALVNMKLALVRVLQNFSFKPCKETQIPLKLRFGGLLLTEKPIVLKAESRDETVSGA
How it was run: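 P450-Glo luminescent assay: CYP3A7 enzyme converts a proluciferin substrate to luciferin, detected by luciferase reagent; light proportional to activity. Compounds in DMSO preincubated 10 min with enzyme-substrate mix at room temperature, then NADPH regeneration added for 1 h.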

[2] = Viability qHTS for spleen associated tyrosine kinase inhibitor (SYKi) naive MV4-11 cells (AID 1963823); also: nearly all actives have a fitted effect of over 40% in size; also: potency is read from the fitted curve at half-maximal effect
How it was run: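 Luminescence from CellTiter-Glo, developed 10 min at room temperature, gave viability of MV4-11 cells never exposed to SYK inhibitor. Cells (500/well) had been incubated with compounds for 72 hr under standard culture conditions.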

[3] = Viability qHTS for spleen associated tyrosine kinase inhibitor (SYKi) drug resistant MV4-11 cells (AID 1963824); also: nearly all actives have a fitted effect of over 35% in size; also: potency is read from the fitted curve at half-maximal effect
How it was run: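 SYK inhibitor-resistant MV4-11 AML cells, 500 per well, added to predispensed compounds and incubated 72 hr at 37 C, 5% CO2. Viability measured by CellTiter-Glo luminescence after 10 min at room temperature.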

[4] = Cellular viability qHTS for adrenocortical cancer (ACC) cell line SW-13 (AID 1963989); settings: SW-13 ACC cells viability, CellTiter-Glo, 48 h; activity (max response): stronger effect = lower value;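 also: cells grown in serum-free medium with ITS supplement; nearly all actives have a fitted effect of over 65% in size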
How it was run: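 Viability was read as CellTiter-Glo luminescence after 48 h compound treatment (up to 46 uM final) of SW-13 cells grown serum-free; titration curves were fit with a four-parameter logistic model to give IC50 and efficacy.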

[5] = Cellular viability qHTS for adrenocortical cancer (ACC) cell line NCI-H295R (AID 1963990); also: nearly all actives have a fitted effect of over 60% in size
How it was run: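 CellTiter-Glo ATP luminescence, read 48 h after compound addition, measured viability of NCI-H295R adrenocortical cells grown serum-free with ITS. Final concentrations spanned up to 46 uM. Data normalized to DMSO and doxorubicin, fitted for IC50 and maximal response.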

SMILES | Potency [1] | Potency [2] | Potency [3] | activity (max response) [4] | Potency [5]
CCCN(CCC)C(=O)C(CCC(=O)O)NC(=O)c1ccccc1 (stereo not given) | inactive | inactive | inactive | 0.293% and -17.2% | inactive
C[C@]12CCC(=O)C=C1CC[C@@H]1[C@@H]2[C@@H](O)C[C@@]2(C)[C@H]1CC[C@]2(O)C(=O)CO | inactive | inactive | inactive | 8.55% and 7.07% | inactive
CC(=O)Nc1ccc(CC(=O)O)cc1 | inactive | inactive | inactive | 4.33% | inactive
Nc1nc(-c2ccccc2)c(Br)c(=O)[nH]1 | inactive | inactive | inactive | 0.407% | inactive
Cn1c(=O)c2[nH]c(Br)nc2n(C)c1=O | inactive | inactive | inactive | -1.12% | inactive
O=c1[nH]c(=O)n([C@H]2CCCO2)cc1F | inactive | 14.6 µM (active) | 10.6 µM (active) and 9.2 µM (active) | -5.11% | inactive
Cc1cc2c(cc1CC(=O)c1sccc1S(=O)(=O)Nc1onc(C)c1Cl)OCO2 | inactive | inactive | inactive | 2.25% and -17.1% | inactive
CN(C)C(=O)c1cc2cnc(Nc3ccc(N4CCNCC4)cn3)nc2n1C1CCCC1 | inactive | 2.31 µM (active) | 5.17 µM (active) | -9.21% | inactive
[O-][n+]1cccc(/C(Cl)=N/OC[C@@H](O)CN2CCCCC2)c1 | inactive | inactive | inactive | 9.86% | inactive
CCN1CCCC1=O | inactive | inactive | inactive | 9.62% | inactive
CCn1cc(C(=O)O)c(=O)c2cnc(N3CCNCC3)nc21 | inactive | inactive | 2.99 µM (active) | 3.41% | inactive
COc1cc(C=O)ccc1O | inactive | inactive | inactive | 3.08% | inactive
CCCCCCCCCCCCCCCCCC(=O)OCC(O)CO (stereo not given) | inactive | inactive | inactive | 5.37% | inactive
Cc1ccc(-c2ccccc2C#N)cc1 | inactive | inactive | inactive | 12.9% | inactive
CC(C)(C)NCC(O)COc1cccc2c1CCC(=O)N2 (stereo not given) | inactive | inactive | inactive | 3.97% | inactive
CCOC(=O)[C@H](CCc1ccccc1)N[C@@H](C)C(=O)N1CCC[C@H]1C(=O)O | inactive | inactive | inactive | 11.5% and -12% | inactive

SMILES | Potency [1] | Potency [2] | Potency [3] | activity (max response) [4] | Potency [5]
CCN1CCN(C(=O)N[C@@H](C(=O)N[C@@H]2C(=O)N3C(C(=O)O)=C(CSc4nnnn4C)CS[C@H]23)c2ccc(O)cc2)C(=O)C1=O | inactive | inactive | inactive | 5.63% and -4.45% | inactive
CC(=O)Nc1ccc(C(=O)O)cc1 | inactive | inactive | inactive | 11.7% | inactive
CCN(CC)CCNC(=O)c1ccc(N)cc1 | inactive | inactive | inactive | 13% | inactive
CN(C(=O)C(Cl)Cl)c1ccc(OC(=O)c2ccco2)cc1 | inactive | inactive | inactive | -5.24% | inactive
CN1Cc2cc(C(=O)N3CCC(C4CCNCC4)CC3)ccc2N[C@@H](CC(=O)O)C1=O | inactive | inactive | inactive | 10.2% | inactive
CC(C)(C)NCC(O)COc1cccc2c1C[C@H](O)[C@H](O)C2 (stereo not given in full) | inactive | inactive | inactive | 9.63% | inactive
CC(=O)N[C@@H](CCC(N)=O)C(=O)O | inactive | inactive | inactive | 11.4% | inactive
CC(C)C(=O)c1c(C(C)C)nn2ccccc12 | inactive | inactive | inactive | 11.5% | inactive
O=C(O)c1cc(=O)c2ccccc2o1 | inactive | inactive | inactive | -0.886% | inactive
OCCCc1ccccc1 | inactive | inactive | inactive | 4.32% | inactive
CC(=O)N[C@@H](Cc1ccc(O)cc1)C(=O)O | inactive | inactive | inactive | -8.88% | inactive
Nc1nc2c(ncn2CCC(CO)CO)c(=O)[nH]1 | inactive | inactive | inactive | -4.77% | inactive
O=C1NC(c2ccccc2)(c2ccccc2)C(=O)N1COP(=O)(O)O | inactive | inactive | inactive | 10.4% | inactive
CN(C)CCC(c1ccccc1)c1ccccn1 (stereo not given) | inactive | inactive | inactive | 13.1% | inactive
NCC1CCC(C(=O)Oc2ccc(CCC(=O)O)cc2)CC1 (stereo not given) | inactive | inactive | inactive | 3.63% | inactive

— PubChem BioAssay (NCATS)
